In PubChem BioAssay (EPA / NIEHS):
Calls of active or inactive are those of the source. The calls were made as follows: active = hit-call score of the fitted dose curve at least 0.9, where 1 is the maximum; inactive = score below 0.9.

What was measured:
[1] = read-out: TIMP metallopeptidase inhibitor 1 (TIMP1), TIMP1 (gene 7076); assay: BSK_hDFCGF_TIMP1: BioMAP Diversity Plus: hDFCGF Assay for TIMP metallopeptidase inhibitor 1 (TIMP1) Biomarker Activity (AID 2283062); conditions: primary human foreskin fibroblasts; actives raise or lower the signal
Method in brief: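 Primary human foreskin fibroblasts in the hDFCGF system were dosed with compound for 24 h, then TIMP-1 was measured by ELISA. Activity was fitted bidirectionally relative to DMSO control; parallel SRB staining assessed cytotoxicity.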

[2] = read-out: Monokine induced gamma interferon (MIG), CXCL9 (gene 4283); assay: BSK_hDFCGF_MIG: BioMAP Diversity Plus: hDFCGF Assay for Monokine induced gamma interferon (MIG) Biomarker Activity (AID 2283063); conditions: primary human foreskin fibroblasts; actives raise or lower the signal
Method in brief: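 ELISA read-out of MIG from primary human dermal fibroblasts 24 h post-dosing. Gain or loss of signal fitted bidirectionally, DMSO as baseline.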

[3] = read-out: Matrix Metallopeptidase 1 (MMP1), MMP1 (gene 4312); assay: BSK_hDFCGF_MMP1: BioMAP Diversity Plus: hDFCGF Assay for Matrix Metallopeptidase 1 (MMP1) Biomarker Activity (AID 2283064); conditions: primary human foreskin fibroblasts; actives raise or lower the signal
Method in brief: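 MMP1 levels quantified by ELISA 24 h after dosing human dermal fibroblast cultures, with parallel SRB total-protein staining for overt cytotoxicity. Data fitted in both directions against DMSO baseline.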

[4] = read-out: Vascular cell adhesion molecule 1 (VCAM1), VCAM1 (gene 7412); assay: BSK_hDFCGF_VCAM1: BioMAP Diversity Plus: hDFCGF Assay for Vascular cell adhesion molecule 1 (VCAM1) Biomarker Activity (AID 2283065); conditions: primary human foreskin fibroblasts; actives raise or lower the signal;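 as to AC50: VCAM-1 protein level quantified by ELISA after 24 h chemical exposure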
Method in brief: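 Primary human foreskin fibroblasts (hDFCGF system) were dosed with chemical and VCAM-1 was measured by ELISA 24 h later. Bidirectional curve fitting used DMSO as negative control and activity baseline.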

[5] = read-out: Plasminogen activator inhibitor-1 (PAI1), SERPINE1 (gene 5054); assay: BSK_hDFCGF_PAI1: BioMAP Diversity Plus: hDFCGF Assay for Plasminogen activator inhibitor-1 (PAI1) Biomarker Activity (AID 2283066); conditions: primary human foreskin fibroblasts; actives raise or lower the signal
Method in brief: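 Fibroblasts from human foreskin were treated with test chemical. After 24 h, PAI-1 was measured by ELISA. Activity was fitted in both directions relative to DMSO.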

[6] = BSK_KF3CT_SRB: Viability Assessment in the BioMAP Diversity Plus: KF3CT Assay (AID 2283069); conditions: primary human keratinocytes with fibroblasts;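 also: total protein by sulforhodamine B staining as a cytotoxicity measure; read 24 h after compound addition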
Method in brief: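 Cytotoxicity was gauged by SRB staining (0.1% SRB, 10% TCA fixation, 560 nm) of parallel cultures at 24 h. The cells were primary human skin keratinocytes co-cultured with fibroblasts, and activity was fitted in both directions against DMSO.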

[7] = read-out: Interleukin-1 alpha (IL1a), IL1A (gene 3552); assay: BSK_KF3CT_IL1a: BioMAP Diversity Plus: KF3CT Assay for Interleukin-1 alpha (IL1a) Biomarker Activity (AID 2283070); conditions: primary human keratinocytes with fibroblasts; actives raise or lower the signal
Method in brief: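 IL-1a was detected by ELISA 24 h after chemical treatment of a co-culture of human skin keratinocytes and foreskin fibroblasts. Gain or loss of signal was fitted against the DMSO baseline.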

[8] = read-out: TIMP metallopeptidase inhibitor 2 (TIMP2), TIMP2 (gene 7077); assay: BSK_KF3CT_TIMP2: BioMAP Diversity Plus: KF3CT Assay for TIMP metallopeptidase inhibitor 2 (TIMP2) Biomarker Activity (AID 2283071); conditions: primary human keratinocytes with fibroblasts; actives raise or lower the signal
Method in brief: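 Chemicals were dosed onto human skin primary co-cultures of keratinocytes and foreskin fibroblasts, and TIMP-2 was measured by ELISA after 24 hours. Activity in either direction was fitted relative to DMSO.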

[9] = read-out: Intercellular Adhesion Molecule 1 (ICAM1), ICAM1 (gene 3383); assay: BSK_KF3CT_ICAM1: BioMAP Diversity Plus: KF3CT Assay for Intercellular Adhesion Molecule 1 (ICAM1) Biomarker Activity (AID 2283067); conditions: primary human keratinocytes with fibroblasts; actives raise or lower the signal
Method in brief: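 Human keratinocyte plus foreskin fibroblast primary co-culture was exposed to chemical for 24 h. ICAM-1 was then quantified by ELISA, and the data were fit bidirectionally against DMSO as the negative control and baseline.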

[10] = read-out: Interferon-gamma inducible Protein 10 (IP10), CXCL10 (gene 3627); assay: BSK_KF3CT_IP10: BioMAP Diversity Plus: KF3CT Assay for Interferon-gamma inducible Protein 10 (IP10) Biomarker Activity (AID 2283068); conditions: primary human keratinocytes with fibroblasts; actives raise or lower the signal
Method in brief: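 KF3CT co-culture (keratinocytes + foreskin fibroblasts), 24 h compound, IP-10 by ELISA; bidirectional fit vs DMSO baseline.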

Measured: AC50

COCCOCCOC
not listed: [9] | [10]
inactive: all other assays above

Clc1cc(Cl)c(Cl)cc1Cl
not listed: [3]
inactive: all other assays above

CCCCc1ccc2c(n1)[C@@H](c1ccc(OC)cc1C[C@H](C)C(=O)O)[C@H](C(=O)O)[C@H]2c1ccc2c(c1)OCO2
not listed: [3]
inactive: all other assays above

Nc1ccc2c(c1)C(=O)c1ccccc1C2=O
not listed: [3]
inactive: all other assays above

Cc1ccc(N(C)C)cc1
not listed: [3]
inactive: all other assays above

CCOC(=O)CCC(=O)OCC
not listed: [9]
inactive: all other assays above

Nc1nc(N)c2nc(CNc3ccc(C(=O)N[C@@H](CCC(=O)O)C(=O)O)cc3)cnc2n1
not listed: [9]
inactive: all other assays above

COc1ccc2c(c1)c(CC(=O)O)c(C)n2C(=O)c1ccc(Cl)cc1
not listed: [3]
inactive: all other assays above

O=C(O)CCCCC(=O)O
not listed: [9] | [10]
inactive: all other assays above

CCCc1cc(=O)[nH]c(=S)[nH]1
not listed: [9]
inactive: all other assays above

CCNc1cccc(C)c1
not listed: [9] | [10]
inactive: all other assays above

CCCCCCCCCCCCCCCC
not listed: [3]
inactive: all other assays above

NS(=O)(=O)c1cc2c(cc1Cl)NCNS2(=O)=O
not listed: [9] | [10]
inactive: all other assays above

CC(=O)OC/C=C(\C)CCC=C(C)C
not listed: [9] | [10]
inactive: all other assays above

Cc1c(C(=O)O)c(O)cc2c1C(=O)c1c(O)c([C@@H]3O[C@H](CO)[C@@H](O)[C@H](O)[C@H]3O)c(O)c(O)c1C2=O
not listed: [9] | [10]
inactive: all other assays above

O=C(O)Cc1ccccc1Nc1c(Cl)cccc1Cl
not listed: [3]
inactive: all other assays above

Cc1ccc2ncccc2c1
not listed: [9] | [10]
inactive: all other assays above

CN1CCN(Cc2cc(-c3ccc4[nH]c(=O)oc4c3)co2)[C@@H](c2ccc(F)cc2)C1
active: [5] 11.8 µM
not listed: [9]
inactive: all other assays above

CNC(=O)[C@H]1O[C@@H](n2cnc3c(NCc4cc(Cl)ccc4OCc4cc(C)no4)ncnc32)[C@H](O)[C@@H]1N
not listed: [3] | [9] | [10]
inactive: all other assays above

Cc1ccccc1Cl
not listed: [3] | [9]
inactive: all other assays above

O=C(N[C@@H](Cc1ccccc1)[C@@H](O)C(=O)N1C[C@@H](O)[C@@H](O)C1)c1cc2cc(Cl)ccc2[nH]1
active: [8] 11.9 µM
not listed: [3] | [9]
inactive: all other assays above

CCCCOC(=O)CCCCCCCCC(=O)OCCCC
not listed: [3] | [9] | [10]
inactive: all other assays above

CCCCCCCCCCCCCCCCCC(=O)O
not listed: [3] | [9]
inactive: all other assays above

CCCCCCC(=O)OCC
not listed: [3] | [9]
inactive: all other assays above

CC1=C(/C=C/C(C)=C/C=C/C(C)=C/CO)C(C)(C)CCC1
active: [2] 27 µM | [4] 20.9 µM | [5] 20.9 µM
not listed: [3] | [10]
inactive: all other assays above

Cc1nc(-c2ccc3c(c2)CCN(CCC2CCC(NC(=O)/C=C/c4ccc(F)cc4)CC2)CC3)no1 (stereo not drawn)
not listed: [3] | [9]
inactive: all other assays above

Cc1nc(C)nc(N2C[C@@H](C)N(c3ccnc([C@@H](C)O)n3)[C@@H](C)C2)n1
not listed: [3] | [10]
inactive: all other assays above

Cc1ccc(C(C)C)c(O)c1
not listed: [3] | [9]
inactive: all other assays above

Cc1ccc(Cl)cc1
not listed: [3] | [9]
inactive: all other assays above

CC=Cc1ccc(O)c(OC)c1
not listed: [3] | [9] | [10]
inactive: all other assays above

O=c1c(O)c(-c2ccc(O)c(O)c2)oc2cc(O)cc(O)c12
inactive: [1] | [4] | [5]
active: [2] 7.18 µM | [6] 14.2 µM | [7] 7.22 µM | [8] 20 µM

Cc1ccc(C)c(O)c1C
not listed: [3] | [9]
inactive: all other assays above

Nc1ccccc1N
active: [4] 6.75 µM
not listed: [3] | [9] | [10]
inactive: all other assays above

Cc1cc(=O)[nH]c(=S)[nH]1
not listed: [3] | [10]
inactive: all other assays above

COc1cc(-c2nc(NC(=O)c3cc4cc(C)cc(C)c4n3CC(=O)O)sc2CCC2CCCCC2)c(OC)cc1Cl
active: [1] 0.48 µM | [2] 1.62 µM | [4] 0.317 µM | [5] 0.442 µM | [6] 1.64 µM | [7] 4.26 µM | [8] 1.54 µM

COCCOC[C@H](CC1(C(=O)NC2CCC(C(=O)O)CC2)CCCC1)C(=O)Oc1ccc2c(c1)CCC2 (stereo partly drawn)
not listed: [3] | [10]
inactive: all other assays above

C[Si]1(C)O[Si](C)(C)O[Si](C)(C)O[Si](C)(C)O1
not listed: [3] | [10]
inactive: all other assays above

CCCCCC(=O)O
not listed: [3] | [9] | [10]
inactive: all other assays above

O=[N+]([O-])C(CO)(CO)CO
not listed: [3] | [9] | [10]
inactive: all other assays above

COc1cc(C=O)ccc1O
not listed: [3] | [9] | [10]
inactive: all other assays above

CC(CO)OC(C)CO (stereo not drawn) (tested in a mixture with another compound)
not listed: [3] | [10]
inactive: all other assays above

Cc1cccc(Nc2cc(Cl)nc(SCC(=O)O)n2)c1C
not listed: [3] | [9]
inactive: all other assays above

Cc1ccc(C)c(C)c1
not listed: [3] | [10]
inactive: all other assays above

CCCCCCCCCCC
not listed: [3] | [9] | [10]
inactive: all other assays above

O=c1[nH]cc(F)c(=O)[nH]1
not listed: [3]
inactive: all other assays above

CCc1c(C(=O)NN2CCCCC2)nn(-c2ccc(Cl)cc2Cl)c1-c1ccc(Br)cc1
active: [1] 3.54 µM | [2] 4.28 µM | [4] 3.82 µM | [5] 2.3 µM | [6] 7.2 µM | [7] 9.35 µM | [8] 5.8 µM
inactive: [9]

COc1ccc(C)cc1N
not listed: [3] | [10]
inactive: all other assays above
